The values below come from PubChem BioAssay (NCI).

Experiment [1] is described as follows: NCI Yeast Anticancer Drug Screen. Data for the rad50 strain (AID 155).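 Also: 0% = growth of vehicle-only cultures of the same strain.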 The conditions noted are these: S. cerevisiae rad50 strain growth inhibition, stronger effect = higher value. The gist of the method:
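Relative growth inhibition (compound vs vehicle) was measured in yeast with a defined repair-gene alteration.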

The nature of experiment [2]: NCI Yeast Anticancer Drug Screen. Data for the mec2-1 strain (AID 157). The conditions noted are these: S. cerevisiae mec2-1 strain, stronger effect = higher value. In short, it runs like this:
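Cells of the genetically defined mec2-1 yeast strain are incubated with test compound. Inhibition of growth is calculated against vehicle-treated controls.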

Experiment [3] can be described thus: NCI Yeast Anticancer Drug Screen. Data for the sgs1 mgt1 strain (AID 161).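 Also: 0% = growth of cultures given vehicle only.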 Conditions: S. cerevisiae sgs1 mgt1 strain, stronger effect = higher value. The gist of the method: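 Test agents were incubated with a DNA-repair-mutant yeast strain. Growth was then read and compared against vehicle-treated controls.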
Experiment [4] can be described thus: NCI Yeast Anticancer Drug Screen. Data for the cln2 rad14 strain (AID 165).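 Also: 0% = growth equal to vehicle treated cultures.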 The conditions noted are these: S. cerevisiae cln2 rad14 strain, stronger effect = higher value. In short, it runs like this:
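The screen exposed genetically defined yeast (cln2 rad14) to test compounds and scored growth inhibition relative to vehicle-treated controls.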

Experiment [5] is described as follows: NCI Yeast Anticancer Drug Screen. Data for the bub3 strain (AID 167). The conditions noted are these: S. cerevisiae bub3 mutant strain, stronger effect = higher value. The gist of the method:
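Screening used yeast with an engineered genetic alteration affecting cell cycle control. Compound-exposed cultures were compared with vehicle cultures, and reduced growth was taken as inhibition.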

Experiment [6] in a line: NCI Yeast Anticancer Drug Screen. Data for the mlh1 rad18 strain (AID 175). Conditions: S. cerevisiae mlh1 rad18 strain growth inhibition, stronger effect = higher value. In short, it runs like this: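 Compound-treated yeast growth, normalised to vehicle controls. Strain bears defined DNA repair mutations.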
Where [7] appears, read: at 5.0 µM (retest, dose inferred, filed as 0.5).
Setting [8] is: at 50.0 µM (retest, dose inferred, filed as 5.0).

This is part of a sample that, as a whole, favours compounds with a hit. Of some 79,000 tested, about 15% had one in any assay. A number with no mark means an inactive call. The source made the active and inactive calls. Rule as the data show it: active = growth inhibition above about 70%; inactive = the rest.

`Clc1ccc(-c2nnc(-c3ccccn3)o2)c(Cl)c1`: the growth inhibition in experiment [1] (setting [7]) was 4%; in experiment [1] (setting [8]), 99% (active); in experiment [1] (at 50.0 µM) it was 99.2% (active); in experiment [2] (setting [7]), -1%; in experiment [2] (setting [8]), 80% (active); in experiment [2] (at 50.0 µM) it was 28.1%. The growth inhibition in experiment [3] (setting [7]) was 0%; in experiment [3] (setting [8]), 99% (active); in experiment [3] (at 50.0 µM), 99.2% (active); in experiment [4] (setting [7]) it was -2%; in experiment [4] (setting [8]), 83% (active); in experiment [4] (at 50.0 µM), 92.7% (active). The growth inhibition in experiment [5] (setting [7]) is 1%; in experiment [5] (setting [8]) it was 94% (active); in experiment [5] (at 50.0 µM), 70.1% (active); in experiment [6] (setting [7]), 1%; in experiment [6] (setting [8]), 96% (active); in experiment [6] (at 50.0 µM), 99.4% (active).

In the case of `CCN(CC)CCC(=O)c1ccc(Oc2ccc(C)cc2)cc1`, the growth inhibition was 13% in experiment [1] (setting [7]); 71% (active) in experiment [1] (setting [8]); 29.9% in experiment [1] (at 50.0 µM); 6% in experiment [2] (setting [7]); 36% in experiment [2] (setting [8]); 40.2% in experiment [2] (at 50.0 µM). Further, the growth inhibition in experiment [3] (setting [7]) is 24%; in experiment [3] (setting [8]), 75% (active); in experiment [3] (at 50.0 µM) it was 58%; in experiment [4] (setting [7]) it was 15%; in experiment [4] (setting [8]), 93% (active); in experiment [4] (at 50.0 µM), 24.9%. Further, the growth inhibition in experiment [5] (setting [7]) was 18%; in experiment [5] (setting [8]) it was 89% (active); in experiment [5] (at 50.0 µM), 67%; in experiment [6] (setting [7]) it was 22%; in experiment [6] (setting [8]) it was 81% (active); in experiment [6] (at 50.0 µM), 53.1%.

For the compound `CC1(c2ccc(S(=O)(=O)c3ccccc3)cc2)OC(=O)C=CC1=O` (configuration not stated), the growth inhibition in experiment [1] (setting [7]) was 82% (active); in experiment [1] (setting [8]), 100% (active); in experiment [1] (at 50.0 µM) it was 99.2% (active); in experiment [2] (setting [7]) it was 92% (active); in experiment [2] (setting [8]) it was 99% (active); in experiment [2] (at 50.0 µM), 99.5% (active). Moreover, the growth inhibition is 94% (active) in experiment [3] (setting [7]); 99% (active) in experiment [3] (setting [8]); 99.5% (active) in experiment [3] (at 50.0 µM); 44% in experiment [4] (setting [7]); 98% (active) in experiment [4] (setting [8]); 99.2% (active) in experiment [4] (at 50.0 µM). Moreover, the growth inhibition in experiment [5] (setting [7]) is 94% (active); in experiment [5] (setting [8]) it was 99% (active); in experiment [5] (at 50.0 µM), 99.5% (active); in experiment [6] (setting [7]), 97% (active); in experiment [6] (setting [8]), 99% (active); in experiment [6] (at 50.0 µM) it was 99.5% (active).

For the compound `Cc1c(O)c(Br)c(C)c(O)c1Br` (tested in a mixture with another compound), the growth inhibition in experiment [1] (setting [7]) was 0%; in experiment [1] (setting [8]), 85% (active); in experiment [1] (at 50.0 µM), 75.8% (active); in experiment [2] (setting [7]), 21%; in experiment [2] (setting [8]), 69%; in experiment [2] (at 50.0 µM), 49.8%. For the same compound, the growth inhibition is -2% in experiment [3] (setting [7]); 90% (active) in experiment [3] (setting [8]); 80.6% (active) in experiment [3] (at 50.0 µM); -2% in experiment [4] (setting [7]); 47% in experiment [4] (setting [8]); 1.05% in experiment [4] (at 50.0 µM). In addition, the growth inhibition in experiment [5] (setting [7]) was 1%; in experiment [5] (setting [8]) it was 77% (active); in experiment [5] (at 50.0 µM), 61.6%; in experiment [6] (setting [7]), 8%; in experiment [6] (setting [8]), 86% (active); in experiment [6] (at 50.0 µM), 62.1%.

For the compound `Cc1nc(C(N)=S)sc1/C(CC(=O)C(=O)Nc1cccc2ccc(O)cc12)=N\NC(=O)c1ccncc1`, the growth inhibition in experiment [1] (setting [7]) is 25%; in experiment [1] (setting [8]) it was 31%; in experiment [1] (at 50.0 µM), 21.8%; in experiment [2] (setting [7]), 16%; in experiment [2] (setting [8]) it was 18%; in experiment [2] (at 50.0 µM), 7.5%. The growth inhibition in experiment [3] (setting [7]) was 9%; in experiment [3] (setting [8]), 28%; in experiment [3] (at 50.0 µM), -4.85%; in experiment [4] (setting [7]), 14%; in experiment [4] (setting [8]) it was 33%; in experiment [4] (at 50.0 µM), -10.8%. The growth inhibition is 32% in experiment [5] (setting [7]); 29% in experiment [5] (setting [8]); 13.1% in experiment [5] (at 50.0 µM); 14% in experiment [6] (setting [7]); 35% in experiment [6] (setting [8]); 16.4% in experiment [6] (at 50.0 µM).

Consider `OC(Cc1cccnc1)(c1ccccc1)c1ccc(Cl)cc1` (configuration not stated), for which the growth inhibition in experiment [1] (setting [7]) is -7%; in experiment [1] (setting [8]), 69%; in experiment [1] (at 50.0 µM), 97.5% (active); in experiment [2] (setting [7]) it was -3%; in experiment [2] (setting [8]), 80% (active); in experiment [2] (at 50.0 µM), 98% (active). In addition, the growth inhibition was 6% in experiment [3] (setting [7]); 79% (active) in experiment [3] (setting [8]); 97.3% (active) in experiment [3] (at 50.0 µM); -1% in experiment [4] (setting [7]); 64% in experiment [4] (setting [8]); 94.2% (active) in experiment [4] (at 50.0 µM). For the same compound, the growth inhibition is -3% in experiment [5] (setting [7]); 77% (active) in experiment [5] (setting [8]); 97.2% (active) in experiment [5] (at 50.0 µM); -5% in experiment [6] (setting [7]); 71% (active) in experiment [6] (setting [8]); 98% (active) in experiment [6] (at 50.0 µM).

As to `CC(=O)Nc1[c-]cccc1.CC(=O)Nc1[c-]cccc1.CC(=O)O.CC(=O)O.[Pd].[Pd]`, the growth inhibition in experiment [1] (setting [7]) was 2%; in experiment [1] (setting [8]), 31%; in experiment [1] (at 50.0 µM) it was 79.8% (active); in experiment [2] (setting [7]), -1%; in experiment [2] (setting [8]), 51%; in experiment [2] (at 50.0 µM), 87.2% (active). For the same compound, the growth inhibition in experiment [3] (setting [7]) was 17%; in experiment [3] (setting [8]), 89% (active); in experiment [3] (at 50.0 µM), 92.5% (active); in experiment [4] (setting [7]) it was -7%; in experiment [4] (setting [8]) it was 25%; in experiment [4] (at 50.0 µM), 45.1%. The growth inhibition in experiment [5] (setting [7]) was -4%; in experiment [5] (setting [8]) it was 31%; in experiment [5] (at 50.0 µM) it was 58.7%; in experiment [6] (setting [7]) it was -1%; in experiment [6] (setting [8]), 55%; in experiment [6] (at 50.0 µM), 95.8% (active).

In the case of `COc1ccc2cc3c4cc(OC)c(OC)cc4ccn3c2c1`, the growth inhibition is 3% in experiment [1] (setting [7]); 65% in experiment [1] (setting [8]); 33.1% in experiment [1] (at 50.0 µM); -1% in experiment [2] (setting [7]); 58% in experiment [2] (setting [8]); 15.3% in experiment [2] (at 50.0 µM). Further, the growth inhibition in experiment [3] (setting [7]) was 16%; in experiment [3] (setting [8]), 81% (active); in experiment [3] (at 50.0 µM), 62.4%; in experiment [4] (setting [7]) it was 5%; in experiment [4] (setting [8]), 71% (active); in experiment [4] (at 50.0 µM) it was 80% (active). The growth inhibition in experiment [5] (setting [7]) is -1%; in experiment [5] (setting [8]), 84% (active); in experiment [5] (at 50.0 µM) it was 24.2%; in experiment [6] (setting [7]), 12%; in experiment [6] (setting [8]), 88% (active); in experiment [6] (at 50.0 µM), 91.5% (active).

In the case of `COC([C@@H](OC(=O)c1ccccc1)[C@H](OC(=O)c1ccccc1)C(O)COC(=O)c1ccccc1)n1cc(C)c(=O)[nH]c1=O` (some centres not stated), the growth inhibition was -8% in experiment [1] (setting [7]); 26% in experiment [1] (setting [8]); 17.1% in experiment [1] (at 50.0 µM); -8% in experiment [2] (setting [7]); 18% in experiment [2] (setting [8]); 49.5% in experiment [2] (at 50.0 µM). In addition, the growth inhibition in experiment [3] (setting [7]) is 4%; in experiment [3] (setting [8]), 33%; in experiment [3] (at 50.0 µM), 65.5%; in experiment [4] (setting [7]) it was 8%; in experiment [4] (setting [8]) it was 57%; in experiment [4] (at 50.0 µM), 53.5%. The growth inhibition is -19% in experiment [5] (setting [7]); 28% in experiment [5] (setting [8]); 71.8% (active) in experiment [5] (at 50.0 µM); -3% in experiment [6] (setting [7]); 69% in experiment [6] (setting [8]); 67.3% in experiment [6] (at 50.0 µM).
